The values below come from PubChem BioAssay (EPA / NIEHS).

Test [1] has as its target human Adrenergic, Alpha 2A Receptor (Adra2A), ADRA2A (gene 150) (UniProt P08913). Nature of the test: NVS_GPCR_hAdra2A: NovaScreen (NVS) G Protein-Coupled Receptor Assay for human Adrenergic, Alpha 2A Receptor (Adra2A) (AID 2283257). The method, boiled down: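 Radioligand filter-binding was run on HT29-derived membranes, cell-free, read by scintillation counting 1 h after dosing. Primary screening was in duplicate at 25 uM, with concentration series in follow-up. Loss of signal versus DMSO indicates displacement.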

In test [2] the test system is guinea pig Muscarinic, Peripheral (Mperiperal) Receptor, Non-selective Binding, gene 100379235. Nature of the test: NVS_GPCR_gMPeripheral_NonSelective: NovaScreen (NVS) G Protein-Coupled Receptor Assay for guinea pig Muscarinic, Peripheral (Mperiperal) Receptor, Non-selective Binding (AID 2283250). The method, boiled down:
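Guinea pig bladder membranes, radioligand binding read 1 h after dosing by filter scintillation counting; loss of signal vs DMSO. Primary duplicate screen at 25 uM, then concentration-response up to 50 uM.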

For test [3], the target named is human Serotonin, 5-Hydroxytryptamine Receptor 5A (5HT5A), HTR5A (gene 3361) (UniProt P47898). Nature of the test: NVS_GPCR_h5HT5A: NovaScreen (NVS) G Protein-Coupled Receptor Assay for human Serotonin, 5-Hydroxytryptamine Receptor 5A (5HT5A) (AID 2283251). The method, boiled down: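 Cell-free radioligand displacement binding on HEK293-derived membrane protein, 1 h incubation, filter-based scintillation counting. Primary screen in duplicate at 25 uM, actives followed in concentration series; loss of signal fitted versus DMSO.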
Chain of human Serotonin, 5-Hydroxytryptamine Receptor 5A (5HT5A), HTR5A (gene 3361) (P47898 whole entry, looked up): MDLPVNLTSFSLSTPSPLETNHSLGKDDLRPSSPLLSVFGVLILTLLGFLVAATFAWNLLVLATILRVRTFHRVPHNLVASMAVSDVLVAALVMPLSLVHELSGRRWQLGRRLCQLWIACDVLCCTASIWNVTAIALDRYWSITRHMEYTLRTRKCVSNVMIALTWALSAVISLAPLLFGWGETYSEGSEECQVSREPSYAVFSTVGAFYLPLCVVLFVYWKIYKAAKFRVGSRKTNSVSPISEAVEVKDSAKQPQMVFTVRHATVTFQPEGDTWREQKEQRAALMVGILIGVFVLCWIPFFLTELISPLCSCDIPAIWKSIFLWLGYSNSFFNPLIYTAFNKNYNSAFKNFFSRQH

Test [4] deals with human Serotonin, 5-Hydroxytryptamine Receptor 6 (5HT6), HTR6 (gene 3362) (UniProt P50406). As to the kind of experiment: NVS_GPCR_h5HT6: NovaScreen (NVS) G Protein-Coupled Receptor Assay for human Serotonin, 5-Hydroxytryptamine Receptor 6 (5HT6) (AID 2283253). The method, boiled down: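 Radioligand binding to 5HT6 in HEK293-derived membranes, cell-free, 1 h after dosing; bound ligand measured by filter-based scintillation counting. Primary screen in duplicate at 25 uM; actives retested in concentration series.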

In test [5] the test system is rat Monoamine Oxidase, MAO-A, Central (MAOAC), gene 29253. Nature of the test: NVS_ENZ_rMAOAC: NovaScreen (NVS) Enzymatic Assay for rat Monoamine Oxidase, MAO-A, Central (MAOAC) (AID 2283243).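 Further: potency refers to inhibition seen as signal drop below DMSO baseline.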 The method, boiled down:
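Steps: rat brain protein extract dosed with test chemical (25 uM, duplicate, primary); incubated 1.5 h; radiolabelled product separated from substrate and counted. Signal loss versus DMSO scored as inhibition.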

Test [6] has as its target guinea pig Leukotriene D4 Receptor (LTD4), CYSLTR1 (gene 100135514) (UniProt Q2NNR5). As to the kind of experiment: NVS_GPCR_gLTD4: NovaScreen (NVS) G Protein-Coupled Receptor Assay for guinea pig Leukotriene D4 Receptor (LTD4) (AID 2283248). The method, boiled down:
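Radioligand displacement on guinea pig lung membranes, 1 h incubation, filtration and scintillation counting; DMSO as negative control. Duplicate 25 uM primary screen, then singleton concentration-response up to 50 uM.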

For test [7], the target named is human Adenosine A1 Receptor (AdoRA1), ADORA1 (gene 134) (UniProt P30542). Nature of the test: NVS_GPCR_hAdoRA1: NovaScreen (NVS) G Protein-Coupled Receptor Assay for human Adenosine A1 Receptor (AdoRA1) (AID 2283254). In short, it runs like this:
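Radioligand competition binding on human cortical membranes, 1 h after compound addition; bound radioactivity read by filtration and scintillation counting. Loss of signal versus DMSO baseline scored as displacement; primary screen duplicate at 25 uM, actives retested in concentration series.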

The target of test [8] is human Serotonin, 5-Hydroxytryptamine Receptor 7 (5HT7), HTR7 (gene 3363) (UniProt P34969). Nature of the test: NVS_GPCR_h5HT7: NovaScreen (NVS) G Protein-Coupled Receptor Assay for human Serotonin, 5-Hydroxytryptamine Receptor 7 (5HT7) (AID 2283255).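 Further: hits reduce specific radioligand binding relative to DMSO.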 In short, it runs like this: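 Radioligand displacement on membranes from CHO cells expressing human 5HT7, 1 h incubation, filter-based scintillation counting. Primary screen used a single 25 uM concentration in duplicate; actives were followed up in concentration series.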
Chain of human Serotonin, 5-Hydroxytryptamine Receptor 7 (5HT7), HTR7 (gene 3363) (P34969 whole entry, looked up): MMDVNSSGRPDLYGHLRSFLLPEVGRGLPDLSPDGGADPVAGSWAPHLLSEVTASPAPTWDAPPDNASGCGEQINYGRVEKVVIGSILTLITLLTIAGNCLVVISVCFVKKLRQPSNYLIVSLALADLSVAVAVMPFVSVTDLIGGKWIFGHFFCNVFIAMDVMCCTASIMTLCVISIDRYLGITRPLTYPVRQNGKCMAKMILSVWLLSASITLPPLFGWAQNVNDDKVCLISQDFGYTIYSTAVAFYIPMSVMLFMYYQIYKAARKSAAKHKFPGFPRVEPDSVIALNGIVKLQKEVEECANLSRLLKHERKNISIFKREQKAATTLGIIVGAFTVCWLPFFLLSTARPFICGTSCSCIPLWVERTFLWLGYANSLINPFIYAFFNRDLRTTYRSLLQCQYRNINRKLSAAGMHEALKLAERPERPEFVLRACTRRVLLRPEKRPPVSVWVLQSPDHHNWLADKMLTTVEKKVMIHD

Test [9] has as its target human Adenosine A2a Receptor (AdoRA2a), ADORA2A (gene 135) (UniProt P29274). Nature of the test: NVS_GPCR_hAdoRA2a: NovaScreen (NVS) G Protein-Coupled Receptor Assay for human Adenosine A2a Receptor (AdoRA2a) (AID 2283256). The method, boiled down: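 Radioligand displacement on HEK293-derived membrane protein, cell-free; filter-based scintillation counting 1.5 hours after dosing, loss of signal vs DMSO. Single-point duplicate screen at 25 uM, actives retested in concentration series.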

The target of test [10] is human Adrenergic, Beta 1 Receptor (Adrb1), ADRB1 (gene 153) (UniProt P08588). Nature of the test: NVS_GPCR_hAdrb1: NovaScreen (NVS) G Protein-Coupled Receptor Assay for human Adrenergic, Beta 1 Receptor (Adrb1) (AID 2283258). The method, boiled down: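 Cell-free radioligand displacement on receptor from human neuroepithelioma cells; 2 h after dosing, filter-based scintillation counting. Primary screen in duplicate at 25 uM, actives retested in concentration series; loss of signal vs DMSO baseline.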
Chain of human Adrenergic, Beta 1 Receptor (Adrb1), ADRB1 (gene 153) (P08588 whole entry, looked up): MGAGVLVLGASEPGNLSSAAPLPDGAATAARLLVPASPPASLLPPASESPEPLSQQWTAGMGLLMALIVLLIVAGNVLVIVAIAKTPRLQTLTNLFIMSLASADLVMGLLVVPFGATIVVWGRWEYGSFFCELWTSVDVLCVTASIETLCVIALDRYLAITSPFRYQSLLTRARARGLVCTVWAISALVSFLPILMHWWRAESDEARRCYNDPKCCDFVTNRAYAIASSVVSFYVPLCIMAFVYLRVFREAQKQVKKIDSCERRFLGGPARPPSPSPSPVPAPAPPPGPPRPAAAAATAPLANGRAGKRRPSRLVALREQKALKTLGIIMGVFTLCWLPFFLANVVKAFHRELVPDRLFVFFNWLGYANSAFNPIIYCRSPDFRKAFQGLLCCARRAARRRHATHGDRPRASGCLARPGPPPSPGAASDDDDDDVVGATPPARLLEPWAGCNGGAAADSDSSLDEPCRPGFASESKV

The target of test [11] is human Adrenergic, Alpha 2c Receptor (Adra2C), ADRA2C (gene 152) (UniProt P18825). Nature of the test: NVS_GPCR_hAdra2C: NovaScreen (NVS) G Protein-Coupled Receptor Assay for human Adrenergic, Alpha 2c Receptor (Adra2C) (AID 2283259). The method, boiled down: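 Radioligand binding on Sf9-expressed receptor membranes, 1 h after chemical dosing, filter-based scintillation read-out. Loss of binding fitted positively versus DMSO; primary duplicate screen at 25 uM, actives retested in concentration series.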
Chain of human Adrenergic, Alpha 2c Receptor (Adra2C), ADRA2C (gene 152) (P18825 whole entry, looked up): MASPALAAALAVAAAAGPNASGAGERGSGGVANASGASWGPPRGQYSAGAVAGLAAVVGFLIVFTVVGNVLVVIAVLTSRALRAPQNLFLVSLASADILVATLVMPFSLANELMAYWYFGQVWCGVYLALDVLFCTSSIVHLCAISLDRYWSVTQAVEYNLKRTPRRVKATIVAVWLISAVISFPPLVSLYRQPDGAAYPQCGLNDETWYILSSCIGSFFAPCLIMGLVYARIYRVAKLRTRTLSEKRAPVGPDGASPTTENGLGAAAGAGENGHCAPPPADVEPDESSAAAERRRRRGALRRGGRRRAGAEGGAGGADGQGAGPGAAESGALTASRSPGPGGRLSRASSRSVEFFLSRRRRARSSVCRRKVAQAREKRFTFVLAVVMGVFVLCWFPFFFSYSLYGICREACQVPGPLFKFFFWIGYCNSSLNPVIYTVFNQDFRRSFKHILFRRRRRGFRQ

Test [12] deals with Type-1 angiotensin II receptor (Homo sapiens) (UniProt P30556). Nature of the test: NVS_GPCR_hAT1: NovaScreen (NVS) G Protein-Coupled Receptor Assay for human Angiotensin II receptor type 1 (AT1) (AID 2283263). In short, it runs like this:
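Membranes from KAN-TS cells; radioligand competitive displacement, 3 h, filtration and scintillation counting. Single-point duplicate screen at 25 uM, then concentration-response up to 50 uM for hits; loss of signal fitted versus DMSO.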

Test [13] has as its target human Dopamine Receptor D4.4 (DRD4.4), DRD4 (gene 1815) (UniProt P21917). Nature of the test: NVS_GPCR_hDRD4.4: NovaScreen (NVS) G Protein-Coupled Receptor Assay for human Dopamine Receptor D4.4 (DRD4.4) (AID 2283264). The method, boiled down: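 Radioligand displacement on human DRD4.4 from CHO-derived membranes, 1 hour incubation, bound counts read by filtration and scintillation. Primary screen in duplicate at 25 uM; actives followed up in concentration series.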

For test [14], the target named is human Dopamine Receptor D2 (DRD2), DRD2 (gene 1813) (UniProt P14416). Nature of the test: NVS_GPCR_hDRD2s: NovaScreen (NVS) G Protein-Coupled Receptor Assay for human Dopamine Receptor D2 (DRD2) (AID 2283266). In short, it runs like this: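 Radioligand displacement used human DRD2 membranes extracted from CHO cells and was read by filter-based scintillation counting after 1.5 hours. Primary screening was in duplicate at 25 uM. Loss of signal versus DMSO was fitted, with concentration series in follow-up.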
Chain of human Dopamine Receptor D2 (DRD2), DRD2 (gene 1813) (P14416 whole entry, looked up): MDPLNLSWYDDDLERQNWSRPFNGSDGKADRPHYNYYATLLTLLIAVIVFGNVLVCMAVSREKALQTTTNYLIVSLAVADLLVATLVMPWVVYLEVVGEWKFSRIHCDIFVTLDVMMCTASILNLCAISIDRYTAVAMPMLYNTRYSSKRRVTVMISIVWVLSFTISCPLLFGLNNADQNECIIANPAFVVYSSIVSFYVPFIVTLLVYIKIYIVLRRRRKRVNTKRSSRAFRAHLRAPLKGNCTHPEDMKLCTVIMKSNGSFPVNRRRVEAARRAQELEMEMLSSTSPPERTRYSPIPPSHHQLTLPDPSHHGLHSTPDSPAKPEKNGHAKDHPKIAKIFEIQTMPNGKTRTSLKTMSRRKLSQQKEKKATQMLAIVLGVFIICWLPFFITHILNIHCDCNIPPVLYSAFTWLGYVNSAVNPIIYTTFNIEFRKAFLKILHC

For test [15], the target named is guinea pig Opioid, Kappa 1 Receptor (OpiateK), OPRK1 (gene 100135587) (UniProt P41144). Nature of the test: NVS_GPCR_gOpiateK: NovaScreen (NVS) G Protein-Coupled Receptor Assay for guinea pig Opioid, Kappa 1 Receptor (OpiateK) (AID 2283252).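 Further: active means reduced radioligand binding relative to DMSO.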 The method, boiled down: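 Signal is scintillation counts of filter-trapped radioligand bound to guinea pig cerebellar membrane receptor, measured 2 hours post-dosing. Activity is loss of binding versus DMSO, first at 25 uM in duplicate, then as concentration series for actives.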
Chain of guinea pig Opioid, Kappa 1 Receptor (OpiateK), OPRK1 (gene 100135587) (P41144 whole entry, looked up): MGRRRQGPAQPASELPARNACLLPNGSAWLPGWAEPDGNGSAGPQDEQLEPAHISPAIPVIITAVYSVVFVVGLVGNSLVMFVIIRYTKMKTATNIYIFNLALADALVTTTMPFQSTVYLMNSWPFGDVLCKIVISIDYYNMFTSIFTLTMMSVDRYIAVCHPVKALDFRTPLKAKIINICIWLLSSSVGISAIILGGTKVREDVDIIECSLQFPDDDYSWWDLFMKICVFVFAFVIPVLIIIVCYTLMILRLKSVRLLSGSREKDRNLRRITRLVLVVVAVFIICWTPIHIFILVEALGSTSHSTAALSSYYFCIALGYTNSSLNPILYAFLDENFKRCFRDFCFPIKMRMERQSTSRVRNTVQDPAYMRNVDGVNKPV

For test [16], the system named is guinea pig Leukotriene B4 Receptor (LTB4), gene 100379538. As to the kind of experiment: NVS_GPCR_gLTB4: NovaScreen (NVS) G Protein-Coupled Receptor Assay for guinea pig Leukotriene B4 Receptor (LTB4) (AID 2283247). The method, boiled down: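 Radioligand displacement on guinea pig spleen membranes, filter-based scintillation counting 2 h after dosing. Primary duplicate single point at 25 uM; hits over threshold (e.g. 30% inhibition) run in concentration-response up to 50 uM, DMSO baseline.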

“And” between values parts separate entries of the source, which are not always exact repeats. Identical values can stand only once. Inconclusive results are not listed. Some compounds were tested as several samples or in several runs, with calls that do not always agree. The source made the active and inactive calls. How the source made its calls: active means hit-call score of the fitted dose curve at least 0.9, where 1 is the maximum; inconclusive means response in the unintended direction; inactive means score below 0.9.

Chain of human Adrenergic, Alpha 2A Receptor (Adra2A), ADRA2A (gene 150) (P08913 whole entry, looked up): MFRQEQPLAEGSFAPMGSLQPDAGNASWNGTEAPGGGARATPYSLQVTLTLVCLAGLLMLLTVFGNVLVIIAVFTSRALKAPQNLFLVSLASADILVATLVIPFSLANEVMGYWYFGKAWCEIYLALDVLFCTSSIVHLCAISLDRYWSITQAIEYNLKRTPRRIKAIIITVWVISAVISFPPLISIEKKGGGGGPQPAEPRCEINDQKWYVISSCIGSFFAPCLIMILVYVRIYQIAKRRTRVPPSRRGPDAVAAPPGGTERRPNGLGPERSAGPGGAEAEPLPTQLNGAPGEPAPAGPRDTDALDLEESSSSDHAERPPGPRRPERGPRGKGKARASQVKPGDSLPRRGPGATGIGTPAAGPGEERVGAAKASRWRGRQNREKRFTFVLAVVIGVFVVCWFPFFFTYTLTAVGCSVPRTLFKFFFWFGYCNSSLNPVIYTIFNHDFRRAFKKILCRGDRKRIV
Chain of human Adenosine A1 Receptor (AdoRA1), ADORA1 (gene 134) (P30542 whole entry, looked up): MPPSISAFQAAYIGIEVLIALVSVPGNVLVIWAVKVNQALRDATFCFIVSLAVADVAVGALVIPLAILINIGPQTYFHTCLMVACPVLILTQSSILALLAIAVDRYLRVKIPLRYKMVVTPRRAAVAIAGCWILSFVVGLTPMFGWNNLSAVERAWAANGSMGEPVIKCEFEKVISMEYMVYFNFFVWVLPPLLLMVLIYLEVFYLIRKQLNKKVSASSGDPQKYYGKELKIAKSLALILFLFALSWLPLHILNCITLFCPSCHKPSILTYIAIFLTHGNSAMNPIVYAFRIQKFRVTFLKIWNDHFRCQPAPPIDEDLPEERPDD
Chain of human Dopamine Receptor D4.4 (DRD4.4), DRD4 (gene 1815) (P21917 whole entry, looked up): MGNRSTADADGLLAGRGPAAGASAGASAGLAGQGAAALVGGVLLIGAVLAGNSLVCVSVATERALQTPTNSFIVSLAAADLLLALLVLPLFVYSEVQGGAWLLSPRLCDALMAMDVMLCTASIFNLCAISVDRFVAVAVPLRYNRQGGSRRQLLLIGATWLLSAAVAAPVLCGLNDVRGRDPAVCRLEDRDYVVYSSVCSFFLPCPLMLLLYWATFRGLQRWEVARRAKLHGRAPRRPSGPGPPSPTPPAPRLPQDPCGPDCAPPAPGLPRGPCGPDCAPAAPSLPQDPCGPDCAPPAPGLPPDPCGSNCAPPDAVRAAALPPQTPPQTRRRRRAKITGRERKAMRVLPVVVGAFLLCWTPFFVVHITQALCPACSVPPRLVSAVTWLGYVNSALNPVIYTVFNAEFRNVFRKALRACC
Chain of Type-1 angiotensin II receptor (Homo sapiens) (P30556 whole entry, looked up): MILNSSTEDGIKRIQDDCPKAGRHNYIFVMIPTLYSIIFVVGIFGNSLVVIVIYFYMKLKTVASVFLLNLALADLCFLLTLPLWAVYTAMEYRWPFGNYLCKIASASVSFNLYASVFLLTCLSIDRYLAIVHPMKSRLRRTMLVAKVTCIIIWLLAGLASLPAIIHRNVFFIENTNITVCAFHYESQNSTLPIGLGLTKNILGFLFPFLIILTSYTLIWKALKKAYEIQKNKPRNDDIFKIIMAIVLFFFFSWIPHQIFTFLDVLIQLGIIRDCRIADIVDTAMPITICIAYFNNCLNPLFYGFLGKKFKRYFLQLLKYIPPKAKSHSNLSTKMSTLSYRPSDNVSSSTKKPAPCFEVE
Chain of human Adenosine A2a Receptor (AdoRA2a), ADORA2A (gene 135) (P29274 whole entry, looked up): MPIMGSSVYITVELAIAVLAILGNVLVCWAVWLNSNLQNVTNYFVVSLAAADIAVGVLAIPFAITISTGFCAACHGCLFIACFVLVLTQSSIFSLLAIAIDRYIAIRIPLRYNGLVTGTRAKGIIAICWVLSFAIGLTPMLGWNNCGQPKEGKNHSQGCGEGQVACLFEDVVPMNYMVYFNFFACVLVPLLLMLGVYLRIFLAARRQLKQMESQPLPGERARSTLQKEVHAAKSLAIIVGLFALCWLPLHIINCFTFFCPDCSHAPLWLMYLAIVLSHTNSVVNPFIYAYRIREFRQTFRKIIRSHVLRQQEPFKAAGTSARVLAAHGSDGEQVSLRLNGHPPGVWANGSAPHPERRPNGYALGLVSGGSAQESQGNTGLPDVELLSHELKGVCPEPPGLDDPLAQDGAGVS
Chain of guinea pig Leukotriene D4 Receptor (LTD4), CYSLTR1 (gene 100135514) (Q2NNR5 whole entry, looked up): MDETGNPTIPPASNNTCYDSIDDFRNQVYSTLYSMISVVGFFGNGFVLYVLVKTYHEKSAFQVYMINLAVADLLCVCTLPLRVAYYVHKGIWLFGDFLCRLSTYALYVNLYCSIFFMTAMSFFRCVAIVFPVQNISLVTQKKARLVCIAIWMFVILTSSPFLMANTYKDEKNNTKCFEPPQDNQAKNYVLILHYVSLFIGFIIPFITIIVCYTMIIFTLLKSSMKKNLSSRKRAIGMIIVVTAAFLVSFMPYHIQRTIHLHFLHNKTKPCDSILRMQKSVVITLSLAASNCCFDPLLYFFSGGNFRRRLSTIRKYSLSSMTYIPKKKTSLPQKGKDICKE

As to `OCCOc1ccccc1`, the compound was called inactive in [1].

The AC50 is the concentration at which the activity in the assay is half-maximal. On to `O=C1c2ccccc2C(=O)N1SC(Cl)(Cl)Cl`, for which the call in test [2] and in test [3] was inactive. The AC50 in [4] is 16.3 µM (active).

On to `CCCN(CCC)c1c([N+](=O)[O-])cc(C(F)(F)F)cc1[N+](=O)[O-]`, for which the AC50 in test [3] is 6.21 µM (active). Besides, in test [1], the compound was classed as inactive.

For the compound `Oc1ccc(Cl)cc1Cc1ccccc1`, the AC50 was 17.3 µM (active) and 25.2 µM (active) in test [5]; 6.93 µM (active) in test [6]; 25.2 µM (active) [middle of 6 runs] in test [3]; 16.1 µM (active) [middle of 6 runs] in [7]; 20.8 µM (active) [middle of 5 runs] in test [8]; 25.2 µM (active) and 15.1 µM (active) in test [9]. Besides, the AC50 in test [10] was 33.3 µM (active) [middle of 5 runs]; in [11] it was 25.2 µM (active) [middle of 6 runs]; in test [13] it was 25.2 µM (active); in test [14], 33.5 µM (active) [middle of 6 runs]. For the same compound, the compound was called inactive in test [5], in test [6] and in test [12].

Consider `CCc1ccc(C(=O)NN(C(=O)c2cc(C)cc(C)c2)C(C)(C)C)cc1`, for which the result in test [2] was inactive.

As to `CCC(C)(NC(=O)c1cc(Cl)c(C)c(Cl)c1)C(=O)CCl` (stereo not drawn), the compound was called inactive in [3].

As for `CC1(C)C(C=C(Cl)Cl)C1C(=O)OC(C#N)c1ccc(F)c(Oc2ccccc2)c1` (stereo not drawn), the compound was called inactive in test [8].

Take `CCC(C)(C)C(=O)OC1=C(c2ccc(Cl)cc2Cl)C(=O)OC12CCCCC2`: the compound was called inactive in test [3] and in test [11].

On to `[2H]C1([2H])[n+]2ccccc2-c2cccc[n+]2C1([2H])[2H]`, for which the compound was called inactive in test [2].

For the compound `CCOc1nc(NC)nc(NC(=O)NS(=O)(=O)c2ccccc2C(=O)OC)n1`, the result in [1] was inactive.

Turning to `CCN(CC)C(=O)SCc1ccc(Cl)cc1`, in test [3], the result was inactive.

For the compound `CCCN(CCOc1c(Cl)cc(Cl)cc1Cl)C(=O)n1ccnc1`, the half-maximal activity concentration (AC50) is 8.15 µM (active) in [5], 13.3 µM (active) in test [8] and 4.96 µM (active) in [11]. Besides, the outcome in test [3] and in test [15] was inactive.

Regarding `O=S1OCC2C(CO1)C1(Cl)C(Cl)=C(Cl)C2(Cl)C1(Cl)Cl` (stereo not drawn), the compound was classed as inactive in test [3].

On to `O=C(Nc1ccccc1)Nc1cnns1`, for which the AC50 is 5.16 µM (active) in test [5], 25 µM (active) in [16], 3.88 µM (active) in test [3] and 4.96 µM (active) in test [11]. For the same compound, the outcome in [8] and in [9] was inactive.

With `CNC(=O)Oc1cccc(N=CN(C)C)c1`, the outcome in test [5] and in test [13] was inactive.

Turning to `N#Cc1c(Cl)c(Cl)c(Cl)c(C#N)c1Cl`, the compound was classed as inactive in test [4] and in test [12].
